Experimental data as given in the supplement of paper PMC6411743.
± gives the standard deviation of the averaged measurements. About 6,500 targets were measured; listed, in parts, are those with the largest changes and a random draw of the rest.

Legend:
Test in all cases: NP40-soluble protein abundance relative to vehicle (solubility fold change) (ratio); higher = more soluble protein in presence of ATP
A0A087WWP8 = A0A087WWP8 (UniProt Q5VWQ0)
Summary of the method: (§1)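 In three independent experiments, Jurkat crude lysate made by Dounce homogenisation was treated for 10 min at room temperature and then 3 min at 37 °C with eight concentrations ranging from 0.1 to 10 mM. It was then solubilised with 0.8% NP40 plus benzonase for 60 min at 4 °C and ultracentrifuged. The supernatant was TMT-labelled for LC-MS/MS, and each value is the fold change against the detergent-processed vehicle for the same replicate, using vsn-normalised intensities.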

A0A087WWS1|Q96FV9 = biological target: T1, A0A087WWS1|Q96FV9 (UniProt Q96FV9)
T1 sequence (whole entry): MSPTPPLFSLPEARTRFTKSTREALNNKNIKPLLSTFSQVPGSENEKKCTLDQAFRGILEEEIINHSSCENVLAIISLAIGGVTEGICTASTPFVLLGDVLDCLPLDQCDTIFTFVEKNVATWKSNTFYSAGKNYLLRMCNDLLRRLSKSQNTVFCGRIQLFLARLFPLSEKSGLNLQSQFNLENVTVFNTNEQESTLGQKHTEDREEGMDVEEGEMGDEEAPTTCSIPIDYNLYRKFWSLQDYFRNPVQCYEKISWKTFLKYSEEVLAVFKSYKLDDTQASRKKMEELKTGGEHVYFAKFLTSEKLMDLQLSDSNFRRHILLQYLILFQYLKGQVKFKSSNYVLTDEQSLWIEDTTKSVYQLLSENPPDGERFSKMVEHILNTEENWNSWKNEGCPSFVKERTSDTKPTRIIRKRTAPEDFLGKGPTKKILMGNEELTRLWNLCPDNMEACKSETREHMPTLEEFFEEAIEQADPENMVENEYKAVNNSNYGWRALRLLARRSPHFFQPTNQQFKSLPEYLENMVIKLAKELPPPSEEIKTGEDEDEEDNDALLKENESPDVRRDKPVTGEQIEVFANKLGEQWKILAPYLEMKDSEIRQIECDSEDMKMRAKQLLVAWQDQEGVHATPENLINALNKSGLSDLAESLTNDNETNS
Summary of the method: as §1

A0A087WXC5|O95299|H7C2X4 = A0A087WXC5|O95299|H7C2X4 (UniProt O95299)
A0A087WXC5|O95299|H7C2X4, sequence (O95299 whole entry, one chain of several): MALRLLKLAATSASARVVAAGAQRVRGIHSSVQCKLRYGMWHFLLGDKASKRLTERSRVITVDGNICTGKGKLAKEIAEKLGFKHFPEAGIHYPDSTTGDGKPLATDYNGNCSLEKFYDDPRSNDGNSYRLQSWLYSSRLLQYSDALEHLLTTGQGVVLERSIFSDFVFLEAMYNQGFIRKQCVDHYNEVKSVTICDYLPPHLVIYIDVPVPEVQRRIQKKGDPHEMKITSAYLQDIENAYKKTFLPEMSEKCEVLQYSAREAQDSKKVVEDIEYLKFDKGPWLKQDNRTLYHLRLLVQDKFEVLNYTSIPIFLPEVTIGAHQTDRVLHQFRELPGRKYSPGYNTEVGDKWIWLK
Summary of the method: as §1

[1] = biological target: A0A087WY00|F8W6H6|Q9Y4I1|Q9Y4I1-2|Q9Y4I1-3|G3V394 (UniProt Q9Y4I1)
A0A087WY00|F8W6H6|Q9Y4I1|Q9Y4I1-2|Q9Y4I1-3|G3V394, sequence (Q9Y4I1 whole entry, one chain of several): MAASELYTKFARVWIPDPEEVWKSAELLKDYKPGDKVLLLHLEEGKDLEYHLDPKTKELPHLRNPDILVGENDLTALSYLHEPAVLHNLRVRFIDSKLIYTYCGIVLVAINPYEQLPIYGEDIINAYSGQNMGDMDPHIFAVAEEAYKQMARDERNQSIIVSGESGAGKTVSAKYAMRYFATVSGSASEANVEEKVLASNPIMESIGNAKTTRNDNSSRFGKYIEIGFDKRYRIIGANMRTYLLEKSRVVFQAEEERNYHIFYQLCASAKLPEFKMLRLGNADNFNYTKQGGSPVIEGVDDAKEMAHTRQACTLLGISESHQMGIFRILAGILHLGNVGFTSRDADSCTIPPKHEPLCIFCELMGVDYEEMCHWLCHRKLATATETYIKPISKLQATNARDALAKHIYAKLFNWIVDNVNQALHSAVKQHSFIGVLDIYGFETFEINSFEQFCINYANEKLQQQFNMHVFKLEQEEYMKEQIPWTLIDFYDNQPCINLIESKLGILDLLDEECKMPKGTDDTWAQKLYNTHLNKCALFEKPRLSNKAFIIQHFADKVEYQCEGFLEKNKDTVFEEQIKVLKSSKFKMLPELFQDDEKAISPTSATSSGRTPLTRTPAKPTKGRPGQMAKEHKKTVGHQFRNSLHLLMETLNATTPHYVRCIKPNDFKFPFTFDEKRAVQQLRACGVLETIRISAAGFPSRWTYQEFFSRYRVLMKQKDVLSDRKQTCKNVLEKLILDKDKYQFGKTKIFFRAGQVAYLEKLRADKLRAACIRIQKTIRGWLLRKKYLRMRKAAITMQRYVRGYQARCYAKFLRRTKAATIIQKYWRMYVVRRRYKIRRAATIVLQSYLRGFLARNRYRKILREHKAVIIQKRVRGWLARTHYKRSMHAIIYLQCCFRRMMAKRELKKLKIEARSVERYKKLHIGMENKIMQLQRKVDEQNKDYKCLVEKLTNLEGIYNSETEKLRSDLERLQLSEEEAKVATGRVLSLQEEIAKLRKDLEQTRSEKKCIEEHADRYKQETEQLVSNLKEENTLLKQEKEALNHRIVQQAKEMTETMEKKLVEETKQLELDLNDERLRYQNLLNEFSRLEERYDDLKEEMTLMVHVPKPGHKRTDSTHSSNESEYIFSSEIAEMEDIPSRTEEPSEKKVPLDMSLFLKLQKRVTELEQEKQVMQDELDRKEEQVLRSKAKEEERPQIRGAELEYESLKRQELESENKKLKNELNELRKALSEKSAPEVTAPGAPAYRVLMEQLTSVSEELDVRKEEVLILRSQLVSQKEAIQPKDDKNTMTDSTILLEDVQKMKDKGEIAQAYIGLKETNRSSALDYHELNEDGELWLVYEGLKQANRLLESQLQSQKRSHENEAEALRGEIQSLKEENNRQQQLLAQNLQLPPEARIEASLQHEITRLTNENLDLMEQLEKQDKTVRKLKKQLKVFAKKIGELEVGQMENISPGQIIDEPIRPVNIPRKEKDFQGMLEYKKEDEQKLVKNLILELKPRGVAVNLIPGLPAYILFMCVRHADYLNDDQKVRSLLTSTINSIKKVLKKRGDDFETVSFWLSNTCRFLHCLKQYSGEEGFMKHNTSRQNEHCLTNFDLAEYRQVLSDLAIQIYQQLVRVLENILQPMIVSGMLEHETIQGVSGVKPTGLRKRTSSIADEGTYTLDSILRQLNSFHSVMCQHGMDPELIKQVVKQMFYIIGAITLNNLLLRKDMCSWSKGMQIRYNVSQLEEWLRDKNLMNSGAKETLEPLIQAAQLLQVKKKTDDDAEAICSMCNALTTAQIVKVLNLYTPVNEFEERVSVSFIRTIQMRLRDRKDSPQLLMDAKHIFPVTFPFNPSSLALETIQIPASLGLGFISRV
Summary of the method: as §1

A0A087WYG2|E9PFH7|Q9UPT6 = biological target: T2, A0A087WYG2|E9PFH7|Q9UPT6 (UniProt Q9UPT6)
T2 sequence (whole entry): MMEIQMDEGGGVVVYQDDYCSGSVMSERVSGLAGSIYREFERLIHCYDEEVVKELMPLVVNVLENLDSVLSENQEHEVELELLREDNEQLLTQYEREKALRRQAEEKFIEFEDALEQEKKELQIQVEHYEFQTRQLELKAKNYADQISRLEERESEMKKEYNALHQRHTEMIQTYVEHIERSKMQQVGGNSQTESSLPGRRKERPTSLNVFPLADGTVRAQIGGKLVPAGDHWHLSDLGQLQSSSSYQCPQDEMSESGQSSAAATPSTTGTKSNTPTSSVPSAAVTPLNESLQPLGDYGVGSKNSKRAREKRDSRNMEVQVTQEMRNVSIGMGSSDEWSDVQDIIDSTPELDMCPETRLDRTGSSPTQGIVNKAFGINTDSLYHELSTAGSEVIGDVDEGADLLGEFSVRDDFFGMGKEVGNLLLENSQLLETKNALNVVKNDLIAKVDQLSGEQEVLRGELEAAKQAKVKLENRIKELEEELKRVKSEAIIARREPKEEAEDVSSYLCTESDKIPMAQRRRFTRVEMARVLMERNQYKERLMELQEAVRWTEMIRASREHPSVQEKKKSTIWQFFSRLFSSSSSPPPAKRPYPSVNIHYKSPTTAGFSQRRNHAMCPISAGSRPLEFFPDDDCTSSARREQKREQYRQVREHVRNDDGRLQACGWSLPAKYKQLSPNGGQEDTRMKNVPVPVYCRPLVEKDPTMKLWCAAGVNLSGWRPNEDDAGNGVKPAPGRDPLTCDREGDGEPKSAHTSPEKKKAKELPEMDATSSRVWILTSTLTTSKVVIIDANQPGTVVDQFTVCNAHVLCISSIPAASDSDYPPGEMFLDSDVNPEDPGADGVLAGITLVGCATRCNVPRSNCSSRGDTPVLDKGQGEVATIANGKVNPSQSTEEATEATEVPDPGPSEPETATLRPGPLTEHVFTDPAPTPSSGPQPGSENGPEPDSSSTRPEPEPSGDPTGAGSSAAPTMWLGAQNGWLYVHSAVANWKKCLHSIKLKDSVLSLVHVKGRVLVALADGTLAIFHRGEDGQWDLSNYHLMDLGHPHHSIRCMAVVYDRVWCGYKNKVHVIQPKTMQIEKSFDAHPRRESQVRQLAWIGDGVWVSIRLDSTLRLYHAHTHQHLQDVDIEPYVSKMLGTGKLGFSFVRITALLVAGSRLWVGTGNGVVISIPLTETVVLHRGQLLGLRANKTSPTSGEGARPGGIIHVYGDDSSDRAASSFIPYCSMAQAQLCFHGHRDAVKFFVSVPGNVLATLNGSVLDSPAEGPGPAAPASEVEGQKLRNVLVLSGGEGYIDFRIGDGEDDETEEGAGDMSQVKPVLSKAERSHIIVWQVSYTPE
Summary of the method: as §1

A0A087WWP8, sequence (Q5VWQ0 whole entry): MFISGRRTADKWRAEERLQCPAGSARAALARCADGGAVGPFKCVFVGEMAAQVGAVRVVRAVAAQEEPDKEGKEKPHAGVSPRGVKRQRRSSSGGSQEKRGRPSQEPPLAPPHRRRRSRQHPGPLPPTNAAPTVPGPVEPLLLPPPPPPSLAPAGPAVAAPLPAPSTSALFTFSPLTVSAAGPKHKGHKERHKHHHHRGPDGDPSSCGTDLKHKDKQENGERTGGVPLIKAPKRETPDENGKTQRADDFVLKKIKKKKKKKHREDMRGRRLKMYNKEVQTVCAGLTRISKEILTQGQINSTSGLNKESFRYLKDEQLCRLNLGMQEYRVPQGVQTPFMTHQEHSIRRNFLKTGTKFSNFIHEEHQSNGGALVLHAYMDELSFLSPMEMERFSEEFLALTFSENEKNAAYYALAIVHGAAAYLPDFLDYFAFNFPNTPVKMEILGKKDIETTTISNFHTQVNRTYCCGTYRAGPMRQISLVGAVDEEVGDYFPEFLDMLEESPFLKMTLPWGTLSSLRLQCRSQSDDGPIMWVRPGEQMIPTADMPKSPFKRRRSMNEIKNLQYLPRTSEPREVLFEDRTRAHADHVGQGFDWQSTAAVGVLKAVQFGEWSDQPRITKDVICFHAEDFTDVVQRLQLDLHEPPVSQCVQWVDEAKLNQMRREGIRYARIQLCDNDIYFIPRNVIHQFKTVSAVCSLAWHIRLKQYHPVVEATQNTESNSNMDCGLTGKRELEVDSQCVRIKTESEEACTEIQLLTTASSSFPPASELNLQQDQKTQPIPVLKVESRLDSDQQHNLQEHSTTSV

Nc1ncnc2c1ncn2[C@@H]1O[C@H](COP(=O)(O)OP(=O)(O)OP(=O)(O)O)[C@@H](O)[C@H]1O [adenosine triphosphate]
NP40-soluble protein abundance (A0A087WWP8; concentration: 6mM): 1.68 ± 0.048
NP40-soluble protein abundance (A0A087WWP8; concentration: 8mM): 1.68 ± 0.069
NP40-soluble protein abundance (A0A087WWP8; concentration: 10mM): 1.69 ± 0.063
NP40-soluble protein abundance (A0A087WWS1|Q96FV9; concentration: 1mM): 1.509 ± 0.011
NP40-soluble protein abundance (A0A087WWS1|Q96FV9; concentration: 2mM): 1.65 ± 0.068
NP40-soluble protein abundance (A0A087WWS1|Q96FV9; concentration: 4mM): 1.89 ± 0.099
NP40-soluble protein abundance (A0A087WWS1|Q96FV9; concentration: 6mM): 2.14 ± 0.2
NP40-soluble protein abundance (A0A087WWS1|Q96FV9; concentration: 8mM): 2.31 ± 0.075
NP40-soluble protein abundance (A0A087WWS1|Q96FV9; concentration: 10mM): 2.4 ± 0.13
NP40-soluble protein abundance (A0A087WXC5|O95299|H7C2X4; concentration: 1mM): 1.03 ± 0.024
NP40-soluble protein abundance (A0A087WXC5|O95299|H7C2X4; concentration: 2mM): 1.02 ± 0.033
NP40-soluble protein abundance (A0A087WXC5|O95299|H7C2X4; concentration: 4mM): 0.982 ± 0.034
NP40-soluble protein abundance (A0A087WXC5|O95299|H7C2X4; concentration: 6mM): 1 ± 0.022
NP40-soluble protein abundance (A0A087WXC5|O95299|H7C2X4; concentration: 8mM): 1.02 ± 0.023
NP40-soluble protein abundance (A0A087WXC5|O95299|H7C2X4; concentration: 10mM): 1 ± 0.034
NP40-soluble protein abundance ([1]; concentration: 1mM): 2.94 ± 0.086
NP40-soluble protein abundance ([1]; concentration: 2mM): 2.89 ± 0.071
NP40-soluble protein abundance ([1]; concentration: 4mM): 2.94 ± 0.14
NP40-soluble protein abundance ([1]; concentration: 6mM): 2.96 ± 0.19
NP40-soluble protein abundance ([1]; concentration: 8mM): 2.96 ± 0.088
NP40-soluble protein abundance ([1]; concentration: 10mM): 2.84 ± 0.062
NP40-soluble protein abundance (A0A087WYG2|E9PFH7|Q9UPT6; concentration: 1mM): 0.979 ± 0.055
NP40-soluble protein abundance (A0A087WYG2|E9PFH7|Q9UPT6; concentration: 2mM): 0.996 ± 0.054
NP40-soluble protein abundance (A0A087WYG2|E9PFH7|Q9UPT6; concentration: 4mM): 0.993 ± 0.097
NP40-soluble protein abundance (A0A087WYG2|E9PFH7|Q9UPT6; concentration: 6mM): 0.988 ± 0.094
NP40-soluble protein abundance (A0A087WYG2|E9PFH7|Q9UPT6; concentration: 8mM): 0.959 ± 0.066
NP40-soluble protein abundance (A0A087WYG2|E9PFH7|Q9UPT6; concentration: 10mM): 0.956 ± 0.029
